POLH inh: inhibitors of human DNA polymerase eta. Q9Y253. recombinant Pol eta, fluorescent DNA replication assay. Potency, µM (titrated, usually from 114 µM), inactives show top-dose activity change, negative = inhibition, actives largely listed as inhibitors. 390,000 tested, 1.2% active; note: potency is the fitted concentration of half-maximal effect; % is set by controls: 0 for no effect and ±100 for the full control effect
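Pol eta (10 nM) was preincubated with compounds for 15 min at room temperature, after which fluorescent replication substrate (50 nM final) was added to start the reaction. Fluorescence was read kinetically at 0 and 10 min.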
Pol kappa inh: inhibitors of human DNA polymerase kappa | Q9UBT6 | 400,000 tested, 0.53% active | AID 588579 | purified Pol kappa, fluorescent DNA synthesis assay, 10 min | Potency, µM (highest dose often 107 µM), for inactives: top-dose activity, negative = inhibition, hits mostly inhibitors; note: potency is the fitted concentration of half-maximal effect; % is set by controls: 0 for no effect and ±100 for the full control effect
Target sequence (Q9UBT6 whole entry, looked up): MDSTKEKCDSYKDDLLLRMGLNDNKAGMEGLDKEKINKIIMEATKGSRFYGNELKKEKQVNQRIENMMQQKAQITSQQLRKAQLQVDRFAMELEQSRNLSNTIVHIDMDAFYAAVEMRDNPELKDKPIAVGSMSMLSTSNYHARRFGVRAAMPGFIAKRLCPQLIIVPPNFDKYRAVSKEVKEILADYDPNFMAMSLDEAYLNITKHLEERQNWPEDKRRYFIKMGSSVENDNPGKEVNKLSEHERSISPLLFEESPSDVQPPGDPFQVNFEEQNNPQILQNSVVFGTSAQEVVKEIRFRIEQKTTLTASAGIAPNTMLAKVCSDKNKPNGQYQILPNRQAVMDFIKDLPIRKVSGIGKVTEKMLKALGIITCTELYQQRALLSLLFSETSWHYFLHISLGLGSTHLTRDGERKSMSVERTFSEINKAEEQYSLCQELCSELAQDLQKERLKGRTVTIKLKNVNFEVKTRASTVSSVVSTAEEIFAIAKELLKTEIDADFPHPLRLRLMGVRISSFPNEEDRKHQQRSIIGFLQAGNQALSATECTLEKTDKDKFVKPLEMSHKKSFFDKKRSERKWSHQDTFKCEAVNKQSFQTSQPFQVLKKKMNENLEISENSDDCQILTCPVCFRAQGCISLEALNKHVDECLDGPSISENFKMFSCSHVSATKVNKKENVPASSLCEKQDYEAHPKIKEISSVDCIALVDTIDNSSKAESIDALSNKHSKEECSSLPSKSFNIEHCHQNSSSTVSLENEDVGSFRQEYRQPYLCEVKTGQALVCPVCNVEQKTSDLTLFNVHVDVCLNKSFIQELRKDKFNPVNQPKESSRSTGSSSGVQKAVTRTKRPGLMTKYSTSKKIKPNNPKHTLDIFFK
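Pol kappa 10 nM + cpd, 15 min RT; start w/ substrate 50 nM final; fluorescence kinetic read, 0 and 10 min. Neg ctrl: buffer, no enzyme.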
POLB inh: blocks human DNA polymerase beta activity | Pol beta primer extension/strand displacement, fluorescence kinetic | 340,000 tested, 1.3% active | Potency, µM (top dose mostly 114 µM), for the others: at the top dose activity change, negative = inhibition, most hits filed as inhibitors | P06746; note: potency is the fitted concentration of half-maximal effect; % is set by controls: 0 for no effect and ±100 for the full control effect
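Enzyme-only controls used 10 nM Pol beta; buffer lacking enzyme served as negative control. Compound preincubated 15 min, then 50 nM substrate added; 0 and 10 min reads at room temperature.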
WRN helicase inh: WRN helicase (human) inhibition. Potency, µM (top dose mostly 114 µM), without a hit: at the top dose activity change, negative = inhibition, actives largely listed as inhibitors. WRN helicase unwinding, fluorescent forked duplex, kinetic. 360,000 tested, 0.46% active. AID 651768; note: potency is the fitted concentration of half-maximal effect; % is set by controls: 0 for no effect and ±100 for the full control effect; nearly all actives have a fitted effect of over 55% in size
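WRN at 20 nM final was preincubated with compound for 15 min at room temperature; reaction started with 100 nM forked duplex oligonucleotide carrying fluorophore and quencher plus 2 mM ATP (final). Unwinding followed kinetically by red fluorescence (ex 525/em 598 nm).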
POLI inh: DNA polymerase iota (human) inhibition; Q9UNA4; Pol iota fluorescent replication assay, 10 min; Potency, µM (titrated, usually from 115 µM), inactives show at the top dose activity, negative = inhibition, most hits filed as inhibitors; 390,000 tested, 1% active; note: potency is the fitted concentration of half-maximal effect
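Pol iota at 10 nM preincubated 15 min with compounds at room temperature; reaction started with fluorescent substrate, 50 nM final. Fluorescence read kinetically at 0 and 10 min; buffer-only wells as negative control.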
PI5P4K alpha inh: blocks human PI5P4K alpha kinase activity; 330,000 tested, 1.2% active; P48426; PI5P4Kalpha enzyme, ADP-Glo luminescence, 60 min; stronger effect = lower value; AID 652105; max response, %; active = max response of -50% or lower; inconclusive = between -30% and -50%; inactive = -30% or higher; note: value at the top dose of about 77 µM; % is set by controls: 0 for no effect and ±100 for the full control effect
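ADP-Glo luminescence end-point after a 60 min room-temperature kinase reaction. PI5P4Kalpha and substrate in HEPES pH 7.4 buffer with EGTA, 0.1% CHAPS and 5% DMSO; ATP at 5 microM final.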
An asterisk follows results filed as active; [ ] = remark or other dose. Shown are actives, neighbours in structure and some others; about 2.8% of the full set was active somewhere. Unless noted, calls come from the whole dose curve; as a rule, active = well fitted curve in the direction sought with a large enough effect; inconclusive = small, poorly fitted or top-dose-only effect, or another doubt; inactive = no such curve, though single readings can be large; an effect the other way counts as inactive or inconclusive.

`CCCCC1=CC2=CC(=O)C(C)(OC(=O)CC)C(=O)C2=CN1c1cccc(C#N)c1` (stereo unspecified) gave POLH inh 1.7%, Pol kappa inh -36.2%, WRN helicase inh -9.7%, POLI inh inconclusive and PI5P4K alpha inh -2.0.
`CCCCN(C)C(=O)c1ccc2c(c1)N(Cc1ccc(F)cc1)C(=O)c1ccccc1S2(=O)=O` gave Pol kappa inh -20.7%, POLB inh -2.6% and POLI inh 9.8%.
Screening CC(=O)c1ccc(S(=O)(=O)N2CCCC2)cc1 returned POLH inh 0.7%, Pol kappa inh -2.7%, POLB inh 8.7%, WRN helicase inh -5.1% and POLI inh 8.2%.
Oc1ccc(/C=N/Nc2ccnc3cc(Cl)ccc23)c(O)c1O was read as POLH inh inconclusive, Pol kappa inh 44.7µM*, POLB inh 14.1µM*, WRN helicase inh inconclusive, POLI inh inconclusive and PI5P4K alpha inh -74.4*.
Screening O=C1CS/C(=N/N=C/c2cccs2)N1Cc1ccc(F)cc1 returned POLH inh 7.9%, Pol kappa inh -4.3%, POLB inh 16.3%, WRN helicase inh -2.7%, POLI inh 26.5% and PI5P4K alpha inh 8.8.
For COc1ccc(-c2ccc(C(C)=O)cc2)cc1C1C2C=CCCC2(C)C(=O)N1Cc1ccccc1 (stereo unspecified) the results were Pol kappa inh -24.0% and POLI inh -2.1%.
CCCCNC(=O)CSc1nc2cc3c(cc2c(=O)n1CCCC(=O)NCc1ccc2c(c1)OCO2)OCO3 was read as POLH inh -5.1%, Pol kappa inh -5.4%[60.1 µM], POLB inh 38.4% and POLI inh 89.1µM*.
For CCCSc1nsc(SCCC)c1C#N the results were POLH inh -4.8%, Pol kappa inh -18.6%, POLB inh 12.0%, WRN helicase inh -7.0%, POLI inh 1.0% and PI5P4K alpha inh 17.5.
`O=C(NCc1ccco1)C1Cc2ccccc2CN1S(=O)(=O)c1ccccc1F` (stereo unspecified) gave POLH inh 10µM*, Pol kappa inh inconclusive, WRN helicase inh inconclusive, POLI inh 12.6µM* and PI5P4K alpha inh -61.5*.
For CCOC(=O)c1nn(-c2ccccc2C)c(=O)c(C#N)c1C the results were POLH inh -1.9%, Pol kappa inh -7.3%, POLB inh 22.3%, WRN helicase inh -2.7%[57.1 µM], POLI inh -5.0% and PI5P4K alpha inh -7.2.
Screening CSc1ccccc1NC(=O)COc1ccc(Cl)cc1Cl returned POLH inh -28.4%, Pol kappa inh -8.4%, POLB inh 17.1%[57.1 µM], WRN helicase inh inconclusive, POLI inh -2.1% and PI5P4K alpha inh 12.6.
For COC1CCN(Cc2c(C(=O)N3CCN(C4CCCCC4)CC3)nc3ccccn23)CC1 the results were POLH inh -20.4%, Pol kappa inh -0.1%, POLB inh -2.4%, WRN helicase inh 2.9%, POLI inh 12.2% and PI5P4K alpha inh 2.9.
For Cn1c(=O)oc2cc(S(=O)(=O)Nc3ccc(O)cc3)ccc21 the results were POLH inh -7.7%, Pol kappa inh 5.1%, POLB inh -0.7%, WRN helicase inh 5.3%, POLI inh -0.5% and PI5P4K alpha inh -4.5.
Screening O=C(CSc1oc(-c2ccco2)nc1S(=O)(=O)c1ccc(Br)cc1)c1ccc(Cl)cc1 returned POLH inh -3.3%, Pol kappa inh inconclusive, POLB inh 11.6% and POLI inh 89.1µM*.
`O=Cc1ccc(F)c([B-](F)(F)F)c1` gave POLH inh -6.6%, Pol kappa inh -10.7%, WRN helicase inh -6.3%, POLI inh -10.9% and PI5P4K alpha inh -0.8.
For CC(=O)Nc1ccc(C(=O)N2CCCCC2c2cc(C(=O)N3CCOCC3)no2)cc1 (stereo unspecified) the results were WRN helicase inh 2.7% and PI5P4K alpha inh -1.9.
Screening Cc1c(NC(=O)C(C)OC(=O)c2c3c(nc4ccccc24)CCC3)c(=O)n(-c2ccccc2)n1C (stereo unspecified) returned POLH inh 50.1µM*, Pol kappa inh -24.2%, POLB inh inconclusive, WRN helicase inh inconclusive, POLI inh 31.6µM* and PI5P4K alpha inh inconclusive.
Screening COc1ccc2cc3cc(C(=O)NC4CC4)sc3nc2c1 returned POLH inh -2.5%, Pol kappa inh -4.0%, POLB inh 79.4µM*, WRN helicase inh -4.0%[57.1 µM], POLI inh -20.3% and PI5P4K alpha inh -1.1.
For O=C(Cc1ccccc1)Nc1ccc(C(=O)Nc2ccc(O)cc2)cc1 the results were POLH inh -22.1%, Pol kappa inh -5.5%, POLB inh -16.8%, WRN helicase inh -12.1%, POLI inh 19.4% and PI5P4K alpha inh 0.5.
For COc1cccc(/C=C/C(=O)OCC(=O)NCCC2=CCCCC2)c1 the results were POLH inh 4.2%, Pol kappa inh -27.1%, POLB inh 5.3%, WRN helicase inh -16.2%, POLI inh 4.9% and PI5P4K alpha inh -64.7*.
For CCCCCCNC(=O)N[C@@H](C(=O)NCCC[C@H]1CN2C(=NC[C@@H]2Cc2ccccc2)N1CCc1cccc(OC)c1)C(C)C the results were POLH inh -2.1%, Pol kappa inh -6.8%, POLB inh 12.0%, WRN helicase inh -6.9%, POLI inh 25.1µM* and PI5P4K alpha inh -82.9*.
`Nc1c(Br)cc(Br)c2c1-c1ccc([N+](=O)[O-])cc1C2` gave POLH inh 1.7%, Pol kappa inh -10.5%, WRN helicase inh inconclusive, POLI inh 5.0% and PI5P4K alpha inh -28.1.
Screening O=C(O)CCCCCNC(=O)/C=C/c1ccco1 returned POLH inh 2.8%, Pol kappa inh -17.4%, POLB inh inconclusive, WRN helicase inh -11.3%, POLI inh -16.3% and PI5P4K alpha inh -0.2.
`Cc1cc(C)c2c(=O)n(CC(=O)NCCCN3CCOCC3)sc2n1` gave POLH inh -6.1%, Pol kappa inh 5.8%, POLB inh inconclusive, WRN helicase inh -3.2%, POLI inh 28.9% and PI5P4K alpha inh -100.9*.
Screening COc1cc(/C=C2/C(=O)ON=C2C)cc(Cl)c1O returned POLH inh -19.3%, Pol kappa inh 1.6%, POLB inh 27.2%, WRN helicase inh -12.6%, POLI inh inconclusive and PI5P4K alpha inh -58.8*.
For CCC(=O)OC1(C)C(=O)C=C2C=C(c3ccc(C#N)cc3)OC=C2C1=O (stereo unspecified) the results were POLH inh 44.7µM*, Pol kappa inh inconclusive, WRN helicase inh inconclusive, POLI inh 20µM* and PI5P4K alpha inh -67.7*.
`COc1cc2c(cc1/C=C1/NC(=O)N(CC(=O)Nc3ccccc3)C1=O)OCO2` gave POLH inh -3.3%, Pol kappa inh -16.3%, POLB inh 10.6%, WRN helicase inh -13.9%[57.1 µM], POLI inh -28.3% and PI5P4K alpha inh -15.0.
For C/C=C/C=C/C(=O)N1CC2(CC(c3cccc(NC(=O)/C=C/C)c3)=NO2)C[C@@H]1C(N)=O (stereo partly specified) the results were POLH inh inconclusive, Pol kappa inh inconclusive, POLB inh -1.3%, WRN helicase inh -16.8%[11.6 µM], POLI inh 39.8µM* and PI5P4K alpha inh -50.5*.

High-throughput results as filed in PubChem.
